Measurements as given in PubChem BioAssay AID686979 (National Center for Advancing Translational Sciences (NCATS), 2013).
Several values for one entry are separate records, joined by “and”; a condition that tells them apart may be missing. Equal entries are not always repeated. Among all 420,000 compounds or so, about 50,000 (12%) were called active. Where a call stands in place of a potency, no number is given. Another 26% or so got no clear call; they are omitted. The call rests on the fitted dose curve; in most records, active means well fitted inhibition curve with a large enough effect; inconclusive means small, poorly fitted or top-dose-only effect; inactive means flat fitted curve, though single readings scatter. Many of the other results were omitted from the sample, so actives are more common in it than they were. A structure can be active in one record and inactive in another.
Potency means the concentration at half of the fitted maximal effect.

Test: qHTS for Inhibitors of human tyrosyl-DNA phosphodiesterase 1 (TDP1): qHTS in cells in presence of CPT; further: nearly all actives have a fitted effect of over 55% in size
Conditions: chicken DT40 Tdp1-/-;hTDP1 cells + 20 nM CPT, ATP luminescence, 48 h; series mostly up to 46.2 µM
Summary of the method: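 Chicken DT40 Tdp1-/- cells stably complemented with human TDP1 were seeded at 400 cells/well in medium containing 20 nM camptothecin, exposed to pin-transferred compounds, and grown at 37 °C for at least 48 hr. Viability was read as ATP luminescence.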
In the case of `O=C(O)c1ccccc1-c1ccccc1C(=O)Nc1ccccc1Br`, the Potency is reported as “inactive”.
In the case of `CSc1ccc(S(=O)(=O)NCC(=O)OCC(=O)NC2(C#N)CCCCC2)cc1[N+](=O)[O-]`, the Potency is reported as “inactive”.
In the case of `CC(=O)N1CCCc2ccc(NS(=O)(=O)c3ccc(F)cc3F)cc21`, the Potency is reported as “inactive”.
In the case of `COc1ccc(S(=O)(=O)N2CCCC(C(=O)N3CCN(C)CC3)C2)cc1C` (configuration not stated), the Potency is reported as “inactive”.
In the case of `O=C(O)C1=C/C(=C/C=[N+]2c3cc(O)c(O[C@H]4OC(CO)[C@@H](O)[C@@H](O)[C@@H]4O)cc3C[C@@H]2C(=O)[O-])C[C@H](C(=O)O)N1` (some centres not stated), the Potency is reported as “inactive”.
For `Cc1ccc2[nH]c(C)c(CCNC(=O)NC3CCCCC3)c2c1`, the Potency was “inactive”.
With `CC1=NNC(=O)C1CC(=O)N/N=C/c1ccncc1` (configuration not stated) the Potency was “inactive”.
For `CCN(CC)c1ccc(/C=N/NC(=O)CNC(=O)c2cccnc2)cc1`, the Potency was “inactive”.
In the case of `CSc1ncc(C(=O)NCCCc2ccccc2)c(C)n1`, the Potency is reported as “inactive”.
With `O=C(COC(=O)C1(c2ccc(F)cc2)CCCC1)N1CCNC1=O` the Potency was “inactive”.
For `C/C(=N\NC(=O)c1ccccc1F)c1ccccn1`, the Potency was 3.26 µM (active).
With `Cc1nnc(NCCO)c2ccccc12` the Potency was “inactive”.
In the case of `CCc1cccc(NC(=S)N(CCN(C)C)C2CCN(C(C)C)CC2)c1`, the Potency is reported as “inactive”.
In the case of `Cc1ccc(NC(=O)c2cccc(N(C)C)c2)cc1NC(=O)c1ccc(O)cc1`, the Potency is reported as “inactive and 29.9 µM (active)”.
For `COc1ccc(C)cc1N1C(=O)[C@@H]2C[C@H]1CN2Cc1cccc(OC)c1O`, the activity change, negative = growth inhibition was -12.7% [at 9.04 µM] (inactive).
For `COc1cc(NC(=O)CSC(=S)N2CCCC2)c(OC)cc1Cl`, the Potency was 29.1 µM (active).
With `Cc1cc(C)c2c(=O)[nH]c(SCC(=O)Nc3ccc(Br)cc3)nc2n1` the Potency was “inactive”.
In the case of `CCOC(=O)c1c(C)oc2nc(C)nc(Nc3ccc(CC)cc3)c12`, the Potency is reported as “inactive”.
For `CC(O)CN(Cc1ccc(Cl)cc1)CC(C)O` (configuration not stated), the Potency was “inactive”.
In the case of `O=S(=O)(c1ccc(Cl)s1)N1CCC2(CC1)OCCO2`, the Potency is reported as “inactive”.
With `COc1cc(C(=O)OCc2cc(=O)n3ccsc3n2)ccc1OC(C)C` the Potency was 23.1 µM (active).
In the case of `COc1ccc(OC)c(C(O)c2nc3ccccc3n2C)c1` (configuration not stated), the Potency is reported as “inactive”.
For `CC(=O)c1cccc(-n2nnnc2SCC(=O)NNC(=O)C2CCCCC2)c1`, the Potency was “inactive”.
In the case of `O=C(O)C1=NN(c2c(F)c(F)cc(F)c2F)C(=O)CC1`, the Potency is reported as “inactive”.
In the case of `O=C(Nc1nnc(Cc2ccc(Cl)cc2)s1)c1cccnc1`, the Potency is reported as “inactive”.
For `CCCCc1nnc(NC(=O)CSc2nc(N)cc(=O)[nH]2)s1`, the Potency was “inactive”.
With `Cc1ccc(C(=O)NC(=S)Nc2ccccc2C)cc1` the Potency was “inactive”.
For `Cc1cccc2c(=O)n3c(nc12)CCCCC3`, the Potency was “inactive”.
With `COCCN1CCN(C(=O)c2sc3ncnc(NCC4CCCO4)c3c2C)CC1` (configuration not stated) the Potency was “inactive”.
With `CCOC(=O)c1c(NC(=O)CNC2CCCc3ccccc32)sc(C(N)=O)c1C` (configuration not stated) the Potency was 23.1 µM (active).
In the case of `CN(Cc1ccccc1Cl)C(=O)C1CCC(=O)N(CCc2cccc(F)c2)C1` (configuration not stated), the Potency is reported as “inactive”.
For `Cc1ccc(NN=C2C(=O)OC(C)(C)OC2=O)c(C)c1`, the Potency was “inactive”.
With `O=C(NCc1cccnc1)c1cccnc1Sc1ccc(Cl)cc1` the Potency was “inactive”.
In the case of `Cc1ccsc1C(=O)OCC(=O)NCCc1ccccc1`, the Potency is reported as “inactive”.
In the case of `O=C(CSc1nc(O)c(Cc2ccccc2)c(=O)[nH]1)Nc1nc2c(s1)CCCC2`, the Potency is reported as “inactive”.
With `CN(Cc1c(F)cccc1Cl)C(=O)CNC(=O)c1ccc2c(c1)OCO2` the Potency was “inactive”.
In the case of `COCCn1c(SCC(=O)Nc2ccccc2F)nc2c(c1=O)SCC2`, the Potency is reported as “inactive”.
In the case of `O=C1c2ccccc2-c2ccccc2NC1O` (configuration not stated), the Potency is reported as “inactive”.
For `COc1ccc(NC(=O)CN2CCN(S(=O)(=O)c3ccc(F)cc3)CC2)cc1Cl`, the Potency was “inactive”.
In the case of `OC(COc1ccc2ccccc2c1)CN1CCOCC1` (configuration not stated), the Potency is reported as “inactive”.
With `CC1=C(C)CC(C(=O)NNC(=O)c2csc3c2CCC(C(C)(C)C)C3)C(C(=O)O)C1` (configuration not stated) the Potency was “inactive”.
In the case of `CN(C)C(=O)c1ccc2c(c1)C1C3CCC(C3)C1C(c1ccccc1)N2` (configuration not stated), the Potency is reported as 16.4 µM (active).
With `Cn1cnnc1SCC(=O)Nc1ccc(N2CCOCC2)cc1` the Potency was “inactive”.
In the case of `Cc1ccc(C)c(N2C(=O)N(Cc3c(F)cccc3Cl)c3ccccc3S2(=O)=O)c1`, the Potency is reported as 18.4 µM (active).
In the case of `CCOC(=O)c1cccc(NC(=O)c2cc(CN3CCCC3)on2)c1`, the Potency is reported as “inactive”.
For `COc1ccc(NC(=O)CSCc2ccc([N+](=O)[O-])cc2)cc1OC`, the Potency was “inactive”.
For `COc1cccc(NC(=O)c2ccccc2N(Cc2ccccc2)S(C)(=O)=O)c1`, the Potency was “inactive”.
In the case of `COC(=O)C(C)n1cnc2c(nnn2-c2ccc(F)cc2)c1=O` (configuration not stated), the Potency is reported as “inactive”.
With `O=C(N/N=C/c1cccc(OC(=O)c2ccc([N+](=O)[O-])cc2)c1)c1cccnc1` the Potency was “inactive”.
With `CCN(CC)c1ccc(/C=C/c2c(C)cnc3ccc(C)cc23)cc1` the Potency was 11.2 µM (active).
For `CC(C)(C)S(=O)(=O)c1ccccc1-c1noc(-c2ccccc2)c1C(N)=O`, the Potency was “inactive”.
In the case of `NC(=O)[C@H]1CC2(CC(c3cccc(NC(=O)[C@H]4CCC(=O)N4)c3)=NO2)CN1C(=O)c1ccccc1C(=O)c1ccccc1` (some centres not stated), the Potency is reported as “inactive”.
For `CC(=O)N/N=C/c1cc2c(cc1[N+](=O)[O-])OCO2`, the Potency was “inactive”.
In the case of `CCCn1c(SCC(=O)c2ccc3c(c2)OCCO3)nnc1C(C)C`, the Potency is reported as 23.1 µM (active).
For `CS(=O)(=O)c1ccc2nc(NC(=O)c3ccc(N4CCCC4=O)cc3)sc2c1`, the Potency was “inactive”.
For `COc1cc(OC)cc(C(=O)NCC(=O)OCC(=O)NC(C)CCc2ccccc2)c1` (configuration not stated), the Potency was “inactive”.
With `CCCOc1ccc(C(=O)Nc2ccc3oc(-c4cccc(Cl)c4Cl)nc3c2)cc1` the Potency was 8.2 µM (active).
In the case of `C[C@@H]1CN([C@@H](C)CO)C(=O)c2cc(NC(=O)C3CC3)ccc2O[C@H]1CN(C)C`, the Potency is reported as “inactive”.
With `COc1ccc(CNC(=O)c2cc(=O)c3c(C)cc(C)cc3o2)cc1` the Potency was “inactive”.
With `CC1=CC(C)(C)NC(=S)N1c1ccccc1` the Potency was 20.6 µM (active).
With `COc1ccc(CCNC(=O)COC(=O)C2CCCCC2)cc1` the Potency was “inactive”.
With `Cc1cccc(Cn2cnc3c(N)c(C)c(C)cc32)c1` the Potency was “inactive”.
With `COc1ccc(-c2onc(C)c2C)cc1S(=O)(=O)NCCc1ccccc1` the Potency was 20.6 µM (active).
For `NS(=O)(=O)c1ccc(CNC(=S)NC(=O)c2ccco2)cc1`, the Potency was “inactive”.
With `COCCn1c(-c2ccc(OC)c(OC)c2)nc2ccccc21` the Potency was “inactive”.
For `OCC1(CCc2ccccc2)CCN(Cc2ccc3nsnc3c2)CC1`, the Potency was “inactive”.
For `CC1(c2ccc3ccccc3c2)NC(=O)NC1=O` (configuration not stated), the Potency was “inactive”.
For `CCCN(CCC)S(=O)(=O)c1cc2c(cc1Br)CCN2C(=O)CC`, the Potency was 8.2 µM (active).
With `CC(C)(C)C(=O)/C(C#N)=C/c1ccc(O)cc1` the Potency was “inactive”.
With `Cc1cccc(N(Cc2ccccc2)C(=O)c2cc(S(=O)(=O)N3CCOCC3)ccc2F)c1` the Potency was 18.4 µM (active).
With `O=C(NCCc1c[nH]c2ccc(Cl)cc12)c1ccc([N+](=O)[O-])cc1` the Potency was “inactive”.
In the case of `O=C(NNS(=O)(=O)c1ccc(F)cc1)c1ccc([N+](=O)[O-])cc1Cl`, the Potency is reported as “inactive”.
With `Cc1cc(=O)oc(C)c1C(=O)NCc1ccc(F)cc1` the Potency was “inactive”.
With `C=CCNC(=S)/N=c1/ccccn1Cc1ccccc1` the Potency was 7.31 µM (active).
With `COc1ccc(N(CC(=O)N2CCOCC2)S(=O)(=O)c2ccccc2)cc1Cl` the Potency was “inactive”.
In the case of `COCC(C)NCc1cc(Br)ccc1OC` (configuration not stated), the Potency is reported as “inactive”.
In the case of `CN(Cc1nc(-c2cnccn2)no1)Cc1n[nH]c2c1CCCCC2`, the Potency is reported as “inactive”.
With `O=C(Nc1cccc2c1CCCC2)c1ccc(F)cc1` the Potency was “inactive”.
For `CC(=O)c1cccc(NC(=O)CSc2nc3c(c(=O)[nH]2)CCC3)c1`, the Potency was “inactive”.
In the case of `CCNC(=O)Cn1nc(C)n2c(cc3c(OC)cccc32)c1=O`, the Potency is reported as “inactive”.
For `Cc1ccc(Nc2nc(Cl)c(C=O)s2)cc1`, the Potency was 18.4 µM (active).
In the case of `O=C(CSc1ccccc1)Nc1cccc(S(=O)(=O)N2CCOCC2)c1`, the Potency is reported as “inactive”.
With `CN(C)/C=C/C(=O)c1ccccc1F` the Potency was “inactive”.
In the case of `O=C(Nc1ccc(OC(F)(F)F)cc1)c1ccc2c(c1)no[n+]2[O-]`, the Potency is reported as 4.11 µM (active).
For `CC(=O)c1ccc(S(=O)(=O)N(C)CCCC(=O)N(C)Cc2ccccc2F)cc1`, the Potency was “inactive”.
With `Cn1c(=O)c(=O)n(C)c2cc(S(=O)(=O)CCC(=O)N3CCCCC3)ccc21` the Potency was “inactive”.
For `Cc1noc(C)c1S(=O)(=O)N(C)C[C@H]1OCCCC[C@@H](C)Oc2ccc(NC(=O)CCCN(C)C)cc2C(=O)N([C@H](C)CO)C[C@@H]1C`, the Potency was “inactive”.
With `COc1ccc(CC(N)C(=O)NC2C(O)[C@H](n3cnc4c(N(C)C)ncnc43)O[C@@H]2CO)cc1` (some centres not stated) the Potency was 17.6 µM (active).
With `CCC(=O)N1CCCc2ccccc21` the Potency was “inactive”.
With `COC(=O)c1ccc(OC)c(Cn2c(=O)n(Cc3ccccc3)c(=O)c3c2c2cc(OC)ccc2n3C)c1` the Potency was “inactive”.
In the case of `COc1cc(/C=C/C(=O)OCC(=O)Nc2cccc(Oc3ccccc3)c2)ccc1O`, the Potency is reported as “inactive”.
With `O=C(NCCCN1CCOCC1)c1cc(-c2ccccc2F)no1` the Potency was “inactive”.
In the case of `Cc1ccc(C(=O)NCCN2CCOCC2)cc1C`, the Potency is reported as “inactive”.
With `COc1ccc(-c2cc3ccc(OCc4nn[nH]n4)cc3oc2=O)cc1` the Potency was “inactive”.
For `Cn1c(=O)[nH]c(=O)c2c1nc(CN(Cc1ccccc1)Cc1ccccc1)n2CCN1CCOCC1`, the Potency was “inactive”.
With `Cc1ccc(NC(=O)C2CCCN2S(=O)(=O)c2cccc3cccnc23)c(C)c1` (configuration not stated) the Potency was 23.1 µM (active) and 16.4 µM (active).
In the case of `CC(=O)Nc1cccc(NC(=O)CSc2nccn2Cc2ccc3c(c2)OCO3)c1`, the Potency is reported as “inactive”.
With `COC(=O)[C@H](CC(C)C)NC(=O)N1CCCCC1C` (some centres not stated) the Potency was “inactive”.
With `CCCc1cc(=O)oc2c(C)c(OCC(=O)Nc3ccccn3)ccc12` the Potency was “inactive”.
With `COc1ccc(S(=O)(=O)N2CCN(C(=O)NC3CCCCC3)CC2)cc1` the Potency was “inactive”.
In the case of `Cn1nnnc1SCC(=O)Nc1sccc1C(N)=O`, the Potency is reported as “inactive”.
For `CCCn1c(N)c(C(=O)CSc2nnc(Cc3cccs3)n2C2CC2)c(=O)[nH]c1=O`, the Potency was “inactive”.
